The values that follow come from PubChem BioAssay AID652154 (Broad Institute, 2013).

Among all 360,000 compounds or so, about 4,200 (1.2%) were called active. The sample as a whole holds a higher share of actives than the screen did. Unmarked numbers belong to inactive results.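 The calls were made as follows: active = mean replicate inhibition at least 60% with every replicate also reaching 60%; inconclusive = only one of the two criteria is met; inactive = mean below 60% and not all replicates reaching 60%.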

A short description of the assay: PAX8 transcriptional activity inhibition in RMG-I – RMG-I cells, luciferase, single concentration, primary screen (AID 652154).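 Also: luciferase light reporting Pax8 driven TPO promoter activity; plate controls were median of neutral control wells for no effect and mitoxantrone controls for full effect.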 Conditions: RMG-I TPO-luciferase reporter, SteadyGlo, 24 h; at 12.6 µM; stronger effect = higher value. (In general: Reporter assays use an easily measured gene product as a stand-in for the process of interest.)
As a reminder, the inhibition is the relative decrease from the control value, in per cent. In the case of `CCN(CC)C(=O)C1=C(C)N(Cc2ccc(OC)cc2)C(=O)C(CC(=O)NCCCCc2ccccc2)C1` (centres undefined), the inhibition is 8.41%.
To `C[C@H]1CCCCO[C@@H](CN(C)C(=O)Nc2cccc3ccccc23)[C@@H](C)CN([C@@H](C)CO)C(=O)c2cc(NS(=O)(=O)c3ccc(Cl)cc3)ccc2O1` belongs 71.8% (active).
`CN1C[C@@H]2[C@H](c3ccccc31)[C@H](CO)N2C(=O)Nc1ccc(F)cc1`: the inhibition is -2.1%.
For `O=C(Nc1ccccc1F)N1CC(=O)N2[C@@H](CO)[C@H](c3ccc(C#CC4CCCC4)cc3)[C@@H]2C1` the value was 11.2%.
For `O=S(=O)(NC1CCCCC1N1CCN(c2ccccc2F)CC1)c1ccccc1` (centres undefined) the value was 101% (active).
For the molecule `C[C@@H]1CCCCO[C@H](CN(C)C(=O)Nc2ccc(C(F)(F)F)cc2)[C@H](C)CN([C@H](C)CO)C(=O)c2cc(NC(=O)Nc3ccc(C(F)(F)F)cc3)ccc2O1`, the inhibition is 17.5%.
On to `C[C@H]1CCCCO[C@@H](CN(C)Cc2ccccc2)[C@@H](C)CN([C@@H](C)CO)C(=O)c2cc(NC(=O)Cc3ccccc3)ccc2O1`, for which the inhibition was -9.52%.
Regarding `CS(=O)(=O)Nc1cccc(-c2cn3ccccc3n2)c1`, the inhibition is -44.1%.
Turning to `Cc1ccc(S(=O)(=O)Nc2ccc3c(c2)C(=O)N([C@H](C)CO)C[C@H](C)[C@H](CN(C)S(=O)(=O)c2ccc(F)cc2)OCCCC[C@@H](C)O3)cc1`, the inhibition is -6.17%.
Take `COc1ccccc1CCn1cnc(-c2ccccc2)c1C(C)C`: the inhibition is 14.5%.
In the case of `O=C(C[C@@H]1C=C[C@H](NC(=O)Nc2ccccc2F)[C@@H](CO)O1)NCc1ccccc1`, the inhibition is 1.09%.
`CS(=O)(=O)N1[C@H](CO)[C@H](c2ccccc2)C12CN(C(=O)C1CC1)C2`: the inhibition is -2.16%.
For `C[C@@H]1CN([C@@H](C)CO)S(=O)(=O)c2ccc(/C=C/c3ccccc3)cc2O[C@H]1CN(C)Cc1cccnc1` the value was 68.6% (active); for `C[C@H](CO)N1C[C@H](C)[C@@H](CN(C)S(=O)(=O)c2cn(C)cn2)Oc2ccc(NS(=O)(=O)c3cn(C)cn3)cc2C1=O`, -10.4%; for `C[C@@H]1CN([C@H](C)CO)S(=O)(=O)c2ccc(C#CC3(O)CCCC3)cc2O[C@@H]1CN(C)C(=O)c1cccnc1`, -6.88%.
As for `C[C@H](O)C#Cc1ccc2c(c1)O[C@@H](CN(C)Cc1cncnc1)[C@H](C)CN([C@H](C)CO)S2(=O)=O`, the inhibition is 8.97%.
In the case of `CO[C@H]1CN(C)C(=O)c2ccc(NC(=O)C3CC3)cc2OC[C@@H](C)N(C(=O)CN2CCOCC2)C[C@H]1C`, the inhibition was 8.74%.
`Cc1ccc(C(=O)N2CCN(S(=O)(=O)N3CCOCC3)CC2)cc1`: the inhibition is -3.97%.
As to `CCCNC(=O)N1[C@@H]2c3ccc(-c4ccccc4OC)c(=O)n3C[C@H]1[C@H](CO)[C@H]2C(=O)N(C)C`, the inhibition was -4.26%.
In the case of `C[C@@H]1CN([C@@H](C)CO)C(=O)c2cc(NS(=O)(=O)c3ccccc3)ccc2O[C@H]1CN(C)CC1CC1`, the inhibition is -3.75%.
As to `Cc1ccc(S(=O)(=O)NC(C(=O)N2CCOCCOCCOCCOCC2)c2ccccc2)cc1` (centres undefined), the inhibition was 5.5%.
Consider `C[C@@H]1CN([C@H](C)CO)C(=O)c2cc(N(C)C)ccc2O[C@@H](C)CCCCO[C@@H]1CN(C)C(=O)CCCN(C)C`, for which the inhibition was -0.0835%.
Take `C[C@H]1CN([C@@H](C)CO)S(=O)(=O)c2ccc(C3=CCCC3)cc2O[C@H]1CN(C)C(=O)Nc1ccc2c(c1)OCO2`: the inhibition is 19.4%.
Regarding `C[C@H](NC(=O)C[C@H]1CC[C@H]2[C@@H](COC[C@H](O)CN2C(=O)Nc2cc(Cl)cc(Cl)c2)O1)c1ccccc1`, the inhibition was 3.71%.
For `O=C(C1CCC1)N1CCCCN2[C@H](CO)[C@H](c3ccc(-c4cccc(F)c4)cc3)[C@@H]2C1` the value was -30.2%; for `COc1ccc(NC(=O)Nc2ccc3c(c2)[C@@H]2C[C@H](CC(=O)N[C@@H](C)c4ccccc4)O[C@@H](CO)[C@@H]2O3)cc1`, -20.1%; for `CNC[C@@H]1Oc2cc(C#CC3(O)CCCC3)ccc2S(=O)(=O)N([C@@H](C)CO)C[C@H]1C`, 9.72%.
To `CCCCn1c(O)c(N=NC(=O)Cn2c(C(F)(F)F)nc3ccccc32)c2ccccc21` belongs 125% (active).
For `CC(C)NC(=O)N1C[C@H]2[C@@H](c3ccccc31)[C@H](CO)N2C(=O)c1ccccc1F` the value was -9.19%; for `C[C@@H](O)C#Cc1ccc2c(c1)O[C@@H](CN(C)C)[C@@H](C)CN([C@@H](C)CO)S2(=O)=O`, -0.827%.
Turning to `C[C@@H]1CCCCO[C@H](CN(C)C(=O)C2CCCCC2)[C@@H](C)CN([C@@H](C)CO)C(=O)c2cc(NC(=O)Nc3ccccc3)ccc2O1`, the inhibition was 80.3% (active).
`O=c1[nH]c2cccnc2n(CCNc2ncc(C(F)(F)F)cc2Cl)c1=O`: the inhibition is -4.25%.
To `Cn1c(CC(=O)NNC(=O)c2ccccc2F)nc2ccccc21` belongs 74.1% (active); to `C[C@@H]1CCCCO[C@H](CN(C)S(C)(=O)=O)[C@@H](C)CN([C@H](C)CO)C(=O)c2cc(NS(=O)(=O)c3ccc(Cl)cc3)ccc2O1`, 7.33%.
For `CCC(=O)Nc1ccc2c(c1)nc(CCN1CCN(c3ccccn3)CC1)n2C`, the inhibition is -3.44%.
To `CCCN(C)C[C@H]1OCCCC[C@@H](C)Oc2ccc(NC(=O)CCC(F)(F)F)cc2C(=O)N([C@H](C)CO)C[C@H]1C` belongs 8.93%; to `N#Cc1c(NC(=O)C2CC(Cl)=CCC2C(=O)O)sc2c1CCCCC2` (centres undefined), -9.86%.
`CCOc1ccccc1NC(=O)Cn1nnc(C(=O)NCc2cccs2)c1N`: the inhibition is 68.5% (active).
With `COc1ccc(S(=O)(=O)N2CCCCN3[C@H](C2)[C@H](c2ccc(C4=CCCC4)cc2)[C@@H]3CO)cc1`, the inhibition was 9.85%.
